# Reference: PubChem BioAssay (NCI)
# This is part of a sample that, as a whole, favours compounds with a hit. Of some 83,000 tested, about 20% had one in any assay.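 Results are percent growth after 48 hours of single-concentration exposure. 100 means growth as in untreated cells, lower positive values show inhibition; negative values down to -100 show cell death.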 Unmarked numbers belong to inactive results. Activity calls are given as the source filed them. The calls were made as follows: active = growth percent below 10; inactive = the rest.
# Columns and labels:
# Assay in all cases: NCI-60 one-dose screen, 48 h (100 = growth as untreated, 0 = no growth, -100 = all killed)
# HT29 colon = conditions: 10 µM unless noted
# SNB-19 CNS = conditions: 10 µM unless noted
# U251 CNS = conditions: 10 µM unless noted
# PC-3 prostate = conditions: 10 µM unless noted
# UACC-62 melanoma = conditions: 10 µM unless noted
# LOX IMVI melanoma = conditions: 10 µM unless noted
# SK-MEL-28 melanoma = conditions: 10 µM
# SK-MEL-2 melanoma = conditions: 10 µM unless noted
# EKVX NSCLC = conditions: 10 µM unless noted
# SN12C renal = conditions: 10 µM unless noted
# UO-31 renal = conditions: 10 µM unless noted
# TK-10 renal = conditions: 10 µM unless noted
# ACHN renal = conditions: 10 µM unless noted
# CAKI-1 renal = conditions: 10 µM unless noted
# CCRF-CEM leukemia = conditions: 10 µM unless noted
# MOLT-4 leukemia = conditions: 10 µM unless noted
# SR leukemia = conditions: 10 µM unless noted
# SNB-75 CNS = conditions: 10 µM unless noted
# A498 renal = conditions: 10 µM unless noted
# SK-MEL-5 melanoma = conditions: 10 µM unless noted
SMILES,growth (HT29 colon),growth (SNB-19 CNS),growth (U251 CNS),growth (PC-3 prostate),growth (UACC-62 melanoma),growth (LOX IMVI melanoma),growth (SK-MEL-28 melanoma),growth (SK-MEL-2 melanoma),growth (EKVX NSCLC),growth (SN12C renal),growth (UO-31 renal),growth (TK-10 renal),growth (ACHN renal),growth (CAKI-1 renal),growth (CCRF-CEM leukemia),growth (MOLT-4 leukemia),growth (SR leukemia),growth (SNB-75 CNS),growth (A498 renal),growth (SK-MEL-5 melanoma)
O=C(CN1C=NC2C(N3CCOCC3)=NC=NC21)c1cccc2ccccc12 (stereo unspecified),111%,96.7%,101%,85.2%,85.5%,91.9%,109%,99%,86.5%,95.5%,71.6%,130%,97.8%,73.1%,104%,93.3%,85.1%,,,
O=C(N=Nc1c(O)[nH]c2ccccc12)c1oc2ccccc2c1CN1CCN(c2ccccc2)CC1,15.8%,18.6%,-22.2% (active),-22.2% (active),4.02% (active),2.72% (active),-31.8% (active),72.9%,4.35% (active),11.5%,-52.2% (active),-45.1% (active),-85.2% (active),32.9%,19.7%,30.7%,1.67% (active),,,
CCCSC1=NC2C(N(CC)C(=O)N2CC)N1/N=C/C=C/c1ccccc1[N+](=O)[O-] (stereo unspecified),9.1% (active),29.6%,21.7%,24.9%,36.6%,37.7%,63.5%,48.6%,53.6%,40.6%,44%,85.1%,41.5%,44.1%,16%,18.6%,9.32% (active),,,
COc1ccc2[nH]c(O)c(N=NC(=O)c3oc4ccccc4c3C)c2c1,27.3%,42.7%,2.05% (active),21.8%,34.3%,16.3%,15.8%,,37.3%,34.9%,-55.3% (active),-64% (active),-50.9% (active),-51.7% (active),57.1%,50.9%,43.5%,,,
O=C(Nc1ccc(Br)cc1F)c1cc(Cl)ccc1O,15.6%,,-0.181% (active),-5.33% (active),-24.9% (active),1.68% (active),-6.77% (active),-25.8% (active),8.37% (active),-5.66% (active),9.99% (active),0.819% (active),0.275% (active),-21.3% (active),5.57% (active),-28.1% (active),,-34.7% (active),-70.2% (active),
c1ccc2c(c1)oc1cc3sccc3nc12,106%,98.3%,92%,93.4%,94.2%,96.8%,109%,95.3%,101%,93%,66.6%,135%,99.5%,78%,100%,97.7%,96.5%,,,
NC(CCc1nc2ccccc2c(=O)[nH]1)C(=O)O (stereo unspecified),104%,98.3%,96.6%,102%,100%,,110%,102%,99.7%,96.6%,86.7%,102%,113%,87.5%,103%,103%,96.8%,,,
CCCCCCCCCCOC(=O)c1ccccc1C(=O)OCCCC,105%,,101%,90.4%,,102%,119%,111%,,,81.3%,108%,109%,,103%,95.4%,100%,81.9%,121%,
O=C(Nc1ccc(I)cc1F)c1cc(Br)ccc1O,30.4%,,-14.5% (active),7.44% (active),-19.2% (active),6.07% (active),-3.35% (active),-26.5% (active),6.95% (active),3.31% (active),8.84% (active),1.98% (active),4.42% (active),-18.9% (active),7.25% (active),-12.2% (active),,-26.1% (active),-62.1% (active),
CCN1C(=O)N(c2ccccc2)C2NN=c3s/c(=C4\C(=O)N(C(C)C)c5ccccc54)c(=O)n3C21 (stereo unspecified),9.74% (active),35.7%,25.9%,25.7%,37.6%,31.4%,62.8%,48.8%,55.9%,38.7%,55.6%,74.9%,37.1%,49.1%,15.1%,20.9%,14.6%,,,
CC[C@@H](C)[C@H](NC(=O)Cn1cc(CNC(=O)[C@@H](NC(=O)OCc2ccccc2)C(C)C)nn1)C(=O)O,,106%,104%,97.2%,100%,99.7%,113%,110%,100%,97.1%,95.1%,112%,,88.4%,106%,109%,101%,101%,98.9%,102%
CCN1CCN(C(=S)SCC(=O)Nc2nc3ccc(C)cc3s2)CC1,102%,,110%,88.8%,,3.49% (active),108%,105%,122%,99.1%,60.6%,111%,103%,87.2%,,111%,103%,89%,126%,97.5%
CCOC(=O)C1=CN(C)C=C(C(=O)OCC)C1c1cc(Br)c(OCC)c(OC)c1,7.46% (active),,34.8%,45.2%,-48% (active),,18.8%,72.3%,,,16.3%,43%,54.6%,52.5%,32.9%,27.5%,-0.61% (active),43.5%,59.1%,36.1%
